# Screening results as filed in PubChem.
# An excerpt weighted towards active compounds, which were near 9.3% of everything screened.
# VACV Venus inh = qHTS for Stage-Specific Inhibitors of Vaccinia Orthopoxvirus: Venus Reporter Primary qHTS | 330,000 compounds, 0.46% hits | AID 720580, 2013 | Potency, µM (series often up to 36.5 µM), inactives show at the top dose activity change, negative = inhibition, usual class: inhibitors | Vaccinia virus Venus reporter expression, fluorescence; calls by dose curve; tested in A549 cells; also: potency is read from the fitted curve at half-maximal effect; nearly all actives have a fitted effect of over 30% in size
# HCV inh = qHTS Assay for Inhibitors of Hepatitis C Virus (HCV); 340,000 compounds, 3.4% hits; Huh7.5.1 HCVcc-Cre infection, luciferase reporter, 44 h; Potency, µM (titrated, usually from 41.8 µM), for the others: top-dose activity change, negative = inhibition, usual class: inhibitors; also: potency is read from the fitted curve at half-maximal effect
#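 Whole-lifecycle infectious HCVcc-Cre system; cells 1,000/well, compound then virus (~0.5 moi) added 4 h after plating, 44 h culture. Luciferase read 15 sec following 15 min substrate incubation, room temp.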
# VACV mCherry inh = qHTS for Stage-Specific Inhibitors of Vaccinia Orthopoxvirus: mCherry Reporter Primary qHTS; Vaccinia virus mCherry reporter infection, fluorescence; Potency, µM (doses to about 36.5 µM), for the others: at the highest dose activity change, negative = inhibition, usual class: inhibitors; 310,000 compounds, 0.63% hits; AID 720579, 2013; calls by dose curve; tested in A549 cells; also: potency is read from the fitted curve at half-maximal effect; nearly all actives have a fitted effect of over 35% in size
# FMDV antiviral = High Throughput Screening for Foot and Mouth Disease Virus Antivirals | FMDV antiviral cell-based qHTS | Potency, µM (doses to about 57.9 µM), inactives show at the highest dose activity change, negative = inhibition, most hits filed as inhibitors | 410,000 compounds, 1.2% hits; calls by dose curve; tested in HEK293T cells; also: read-out not given here; potency is read from the fitted curve at half-maximal effect; nearly all actives have a fitted effect of over 45% in size
# Sm TGR inh = qHTS Assay for the Inhibitors of Schistosoma Mansoni Peroxiredoxins | purified TGR, DTNB reduction, TNB absorbance 405 nm | Potency, µM (highest dose often 114 µM), without a hit: at the top dose activity change, negative = inhibition, hits mostly inhibitors | 360,000 compounds, 3% hits | AID 485364, 2010; also: potency is read from the fitted curve at half-maximal effect; nearly all actives have a fitted effect of over 60% in size
#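 TGR 20 nM + NADPH 100 uM (dispensed conc.), cpd preinc 15 min RT; start with NADPH (500 uM addition) then DTNB (15 mM addition). Kinetic TNB absorbance, 405 nm filter. Four-parameter Hill fit across titration.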
# HCMV antiviral = qHTS Assay for inhibitors of the human cytomegalovirus (HCMV); HFF cells, HCMV-luciferase reporter, 72 h; hits give low values; activity change, negative = inhibition, % at 57.5 µM; 410,000 compounds, 4.5% hits; AID 1259415, 2018; in the data active = activity change below about -60%; inconclusive = no clear call, values can overlap the other calls; inactive = above about -39%
#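 Two compound doses tested in HFFs infected with HCMV-luciferase, MOI 1 PFU/cell, 72 h at 37C. Lysate luminescence read with OneGlo; data normalized against buffer-only and 10uM Salinomycin inhibitor controls.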
# The depositor's hits bear a star; i = inactive; u = inconclusive; x = no result given; [ ] = another dose, or the depositor's remark. Unless noted, calls follow the shape of the dose curve; as a rule, active = well fitted curve in the direction sought with a large enough effect; inconclusive = small, poorly fitted or top-dose-only effect, or another doubt; inactive = no such curve, though single readings can be large; an effect the other way counts as inactive or inconclusive. % is scaled to controls: 0 for no effect and ±100 for the full control effect.
SMILES,VACV Venus inh,HCV inh,VACV mCherry inh,FMDV antiviral,Sm TGR inh,HCMV antiviral
O=C(NC1CC1)c1cc2cc(Br)ccc2s1,-10%,-22%,-13%,0%,10%,-2
COc1ccccc1NS(=O)(=O)c1ccc(C(=O)NCC(c2ccco2)N2CCCCC2)cc1 (stereo unspecified),x,-17%,x,-22%,x,0
CS(=O)(=O)c1ccccc1C(=O)Nc1cccc(-c2nc3ccccc3o2)c1,x,11µM*,x,u,0%,-11
CCc1cc(C(=O)N2CCCC(C(=O)c3cccc4ccccc34)C2)n(C)n1 (stereo unspecified),-23%,10µM*,-15%,u,4%,-60*
COc1ccc(-c2nc3scc(-c4ccc(OC)c(OC)c4)c3c(=O)o2)cc1,-3%,u,-14%,x,-1%,x
Cc1ccnc(NC(=S)NC(=O)/C=C/c2ccccc2)c1,-3%,-9%,-14%,x,-12%,22
O=C(Nc1ccc(F)cc1)C1CC(=O)n2cnnc2N1 (stereo unspecified),-8%,14%,i,11%,2%,-31
Cc1ccc(S(=O)(=O)NCc2ccc(C(=O)N3CCN(c4ccccn4)CC3)cc2)cc1,-25%,u,-26%,u,-29%,-26
Cc1cccc(Cn2ncc(Cl)c(Cl)c2=O)c1,x,3.5µM*,x,u,0%,-94*
COc1cccc(NC(=O)c2ccc3[nH]c(C)cc(=O)c3c2)c1,-4%,x,-7%,8%,3%,0
CC(C)(C)OC(=O)C[C@H]1C/C=C\C[C@@H](CC(=O)N(CCO)Cc2ccccc2)C(=O)N2CCC[C@H]2COC1=O,-18%,14%,i,u,x,4
Cc1cc(C)nc(N/N=C/C2=C(N3CCOCC3)C(=C\c3ccc(Cl)cc3)/CC2)n1,3%,u,-26%,-4%,32µM*,-24
CCCN(CCC)CCCNC(=O)Cn1ncc2c3ccccc3n(Cc3ccccc3F)c2c1=O,-5%,x,-13%,-24%,2%,-24
CC(C)c1nnc(NC(=O)CCS(=O)(=O)c2nc(-c3cccs3)cc(C(F)(F)F)n2)s1,x,4%,x,14µM*,20µM*,43
O=S(=O)(c1ccccc1)N1N=C(c2ccc(Br)cc2)CC1c1ccco1 (stereo unspecified),0%[7.34 µM],u,i[7.34 µM],-10%,56µM*,-60*
CC(C)C[C@@H](CO)NS(=O)(=O)c1c(F)cccc1F,-6%,3.5µM*,-11%,-11%,x,5
COc1cccc(C(=O)N(c2ccc(C)cc2)C2C=CS(=O)(=O)C2)c1 (stereo unspecified),x,-19%,x,-9%,4%,-101*
NC(=O)[C@H]1CC2(CC(c3cccc(NC(=O)COc4ccc(Cl)cc4)c3)=NO2)CN1C(=O)c1ccc(Cl)cc1 (stereo partly specified),11µM*,-30%,11µM*,-28%,4%,u
CN(C)CCN(Cc1ccccc1)C(=O)c1[nH]c(C(F)(F)F)nc1-c1ccccc1,3%,x,7%,35µM*,x,-2
Cc1cc(S(=O)(=O)NCCc2csc(-c3cccc(F)c3)n2)ccc1F,11µM*,x,u,22%,-2%,-3
O=C(N/N=C/c1ccc(-c2cccc([N+](=O)[O-])c2)o1)c1ccc([N+](=O)[O-])cc1,-20%,10µM*,-18%,u,4%,u
Nc1ccc2c(c1)C(=O)c1cc(N)c(Cl)cc1-2,-27%,25µM*,u,27%,x,37
NC(=S)N/N=C/c1ncc(C(F)(F)F)cc1Cl,-22%[7.34 µM],5.6µM*,1.4µM*,-16%,14%,x
Cc1cc(CN(C)C(=O)CC2C(=O)NCCN2Cc2c(F)cccc2Cl)n[nH]1 (stereo unspecified),-6%,1%,i,-6%,40µM*,-32
OCCNc1ncnc2c1ncn2[C@H]1CN(Cc2ccc(-c3ccccc3)cc2)C[C@@H](CO)O1,-11%,x,6%,u,x,x
SMILES,VACV Venus inh,HCV inh,VACV mCherry inh,FMDV antiviral,Sm TGR inh,HCMV antiviral
COC(=O)c1ccc(Cl)c(NC(=O)CN(c2ccc(OC)cc2)S(=O)(=O)c2ccccc2)c1,-8%,u,x,-20%,x,u
COC1=C(C)C(O)=C(C(=O)/C=C/c2ccccc2)C(=O)C1(C)C,u,2%,11µM*,-4%,u,-77*
N#CCCCn1c(=O)oc2ccccc21,0%,8%,16%,-14%,x,-11
CCOc1ccc(/C=N/NC(=O)c2cc(-c3ccco3)nc3ccccc23)cc1,-15%,u,u,0%,2%,127
CC(C)COC(=O)NCCOC(=O)Nc1cccc(Cl)c1,-25%,u,-22%,-24%,-1%,-13
CCCCCCOc1ccc(/C(C)=N/NC2=NCCN2)cc1,x,11µM*,x,-18%,1%,-96*
COc1ccccc1CN1C(=O)C(C)ON=C1c1ccccc1F (stereo unspecified),-1%,x,i,-19%,x,-80*
CC(=O)Nc1ccc(Nc2ncnc3c2c(-c2ccccc2)cn3-c2ccc(C)c(Cl)c2)cc1,-19%,x,-28%,u,-4%,-28
C[C@]12CCC3C(CC[C@]4(O)CC(O)CC[C@@]34C=O)[C@]1(O)CCC2C1=CC(=O)OC1 (stereo partly specified),10µM*,x,u,u,x,x
Cc1ccc(C(=O)N/N=C\c2ccc(-c3ccc([N+](=O)[O-])cc3)o2)cn1,-9%,-15%,i,-3%,0%,17
COc1ccc(NC(=O)CNC(=O)c2ccco2)cc1,-9%,30%,-3%,51%,9%,79
C[C@@]12CC(=O)NC1N(C(=O)c1cccc(C(F)(F)F)c1)C(c1ccccc1OC(=O)c1cccc(C(F)(F)F)c1)C2 (stereo partly specified),-29%,27%,u,0%,-14%,-28
FC(F)(F)c1nc(NCc2cccnc2)c2ccccc2n1,-13%,-25%,-14%,-25%,-11%,-62*
COc1ccc(/C(C)=N/Nc2nncc3ccccc23)cc1,-2%,u,-6%,-3%,29%,20
CCOc1cccc(C2c3[nH]c4ccccc4c3CCN2C(=O)CSCc2ccc(F)cc2)c1 (stereo unspecified),-14%,x,i,u,2%,u
O=C1OC(c2ccc(Cl)cc2)=C/C1=C/c1cccnc1,-6%,33%,-12%,5%,-5%,15
O=C(CCN1C(=O)C2C3CC(C(Br)C3Br)C2C1=O)OCC(=O)c1cccc([N+](=O)[O-])c1 (stereo unspecified),-2%,-5%,3%,10%,-9%,-6
